Source: PubChem BioAssay (The Scripps Research Institute Molecular Screening Center)
Only some compounds are listed: those with a hit (about 3.5% of all), similar ones and a draw of the others.
GPR151 ag = human GPR151 activation; PathHunter beta-arrestin GPR151 cells, luminescence; activation, % at 11.2 µM; 650,000 compounds, 1% hits; AID 1508602; in the data active = activation above about 4.9%;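 note: 0% = median of compound wells and 100% = cells with positive control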
FBW7 act = human FBW7 E3 ligase activation, primary screen; AlphaScreen FBW7–phospho-cyclin E peptide binding, activator screen; 650,000 compounds, 0.13% hits; AID 1259310; normalized activity (activation), % at 26.1 µM; Q969H0; in the data active = normalized activity above about 1.9%;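 note: purified mutant Fbw7 with reduced substrate affinity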
TEAD-YAP inh = TEAD-YAP interaction inhibition; HEK-TIYL cells, TEAD-Gal4/YAP UAS-luciferase luminescence; inhibition, % at 9.12 µM; 640,000 compounds, 1.4% hits; in the data active = inhibition above about 32%;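 note: 0% = median of test compound wells and 100% = reference inhibitor wells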
MITF primary = human MITF inhibition, primary screen. AlphaScreen MITF homodimerization, bead proximity signal. O75030. inhibition, % at 2.6 µM. 650,000 compounds, 0.91% hits. AID 1259374; in the data active = inhibition above about 50%;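 note: 0% = vehicle wells with protein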
Target sequence (O75030 whole entry, looked up): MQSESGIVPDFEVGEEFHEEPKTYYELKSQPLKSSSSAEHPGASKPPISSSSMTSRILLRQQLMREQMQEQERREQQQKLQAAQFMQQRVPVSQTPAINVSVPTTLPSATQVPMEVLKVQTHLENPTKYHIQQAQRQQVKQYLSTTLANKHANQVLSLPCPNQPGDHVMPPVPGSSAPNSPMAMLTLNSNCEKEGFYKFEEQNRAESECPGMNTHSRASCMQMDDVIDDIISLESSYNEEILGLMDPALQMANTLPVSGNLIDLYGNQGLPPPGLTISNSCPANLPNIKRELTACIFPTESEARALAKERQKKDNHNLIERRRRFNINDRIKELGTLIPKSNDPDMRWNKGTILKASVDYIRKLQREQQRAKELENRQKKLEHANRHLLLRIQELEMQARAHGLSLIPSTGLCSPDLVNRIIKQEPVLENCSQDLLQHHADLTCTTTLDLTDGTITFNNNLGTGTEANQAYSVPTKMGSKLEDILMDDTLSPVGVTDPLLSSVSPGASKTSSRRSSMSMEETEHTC
* hit, by the source's call; x = no result shown.

SMILES	GPR151 ag	FBW7 act	TEAD-YAP inh	MITF primary
COc1ccccc1C(=O)Nc1cccc(N2CCC(N(C)CC3COCCO3)CC2)c1 (stereo not drawn)	0	0	-14	26
CCOC(=O)CSC1=C(C#N)C(c2ccccc2F)CC(=O)N1 (stereo not drawn)	1	0	48*	14
OCCNc1nc(N2CCCC2CO)nc2c1ncn2-c1ccccc1 (stereo not drawn)	-1	0	55*	3
O=C(Cn1nc(-c2ccc(Cl)cc2)ccc1=O)NC1CCCC1	-1	1	-5	20
CCc1ccccc1Nc1nc(N)nc(CCl)n1	1	0	45*	13
O=C1/C(=C/c2ccccc2)SC(=S)N1N1C(=O)c2ccccc2C1=O	-1	0	1	-9
CC1CN(C(=O)CCC(=O)NC2CCCC2)c2cc(Cl)ccc2O1 (stereo not drawn)	0	0	-4	-3
O=C(Nc1ccc(Cl)c(Cl)c1)c1ccc(F)c(S(=O)(=O)N2CCCc3ccccc32)c1	-1	0	49*	-8
C=CCOc1ccc(/C=c2\sc3nc(-c4ccco4)nn3c2=O)cc1	0	0	0	16
COc1ccc(S(=O)(=O)N2c3ccc(Cl)cc3C(C)=CC2(C)C)cc1	0	0	58*	14
Cc1ccc2onc(CC(=O)NCCN3CCN(C)CC3)c2c1	-1	0	12	-3
OCCN1CCN(c2cc(-c3ccccc3F)nc(-c3cccnc3)n2)CC1	1	0	5	-5
O=C(N/N=C/c1cc(Br)ccc1O)c1ccc(F)cc1	1	0	76*	12
O=C(Oc1ccc(/C=C/c2ccncc2)cc1)c1ccncc1	-7	0	48*	-4
COc1cc(Nc2nc(Nc3ccc(-n4ccnc4)cc3)nc3c2ncn3C(C)C)cc(OC)c1OC	-2	0	40*	-1
Clc1ccc2nc(NCCN3CCOCC3)nc(-c3ccccc3)c2c1	0	0	38*	-4
COc1cc(Nc2nc(Nc3ccc(NC(C)=O)cc3)c3ncn(C4CCCCC4)c3n2)cc(OC)c1OC	1	0	-7	5
O=C(CC1CCCCC1)Nc1nnc2n1CCS2	1	3.1*	-4	19
Cc1cc(C)n(C(=C(/C(Cl)=C(/Cl)Br)[N+](=O)[O-])n2nc(C)cc2C)n1	0	0	42*	14
COc1ccc(OC(C)C(=O)Nc2ccc(Cl)c(Cl)c2)cc1 (stereo not drawn)	2	1	9	20
COc1ccc2cc(C(=O)O)n(C)c2c1	-1	0	4	-1
CCOC(=O)c1cnn(-c2ccccc2)c1NC(=O)c1sc2ccccc2c1Cl	-1	0	-3	8
O=C(CN1CCN(C(c2ccccc2)c2ccccc2)CC1)N1c2ccccc2CCc2ccccc21	-1	0	-12	7
O=C1/C(=C\C=C/c2ccc([N+](=O)[O-])o2)C(C(F)(F)F)=NN1c1ccccc1[N+](=O)[O-]	1	1	15	90*
CNC(=S)NCCCNc1nc2cc3c(cc2cc1C#N)OCO3	0	0	-5	-5
SMILES	GPR151 ag	FBW7 act	TEAD-YAP inh	MITF primary
COC(=O)CCC1(CCC(=O)OC)C(=O)CC(C)(C)CC1=O	-1	0	5	3
COc1ccc(-c2cnc(SCC(=O)Nc3cccc(F)c3)n2C)cc1	-1	0	33*	8
Cc1ccc(S(=O)(=O)N2N=C3CCCCC3C2(O)C(F)(F)F)cc1 (stereo not drawn)	0	0	-9	4
Cc1ccc(S(=O)(=O)Nc2ccccc2/C=N/n2cnnc2)cc1	2	0	51*	11
O=C(c1ccccc1)C(C(=O)N1CCN(c2ccccc2)CC1)n1ccccc1=O (stereo not drawn)	-1	0	2	-2
c1ccc(CNc2nc(Nc3cnccn3)nc3nc[nH]c23)cc1	3	11*	17	5
O=C(Nc1cc(=O)[nH]c(=O)[nH]1)c1cc(Br)ccc1Cl	-1	0	54*	14
O=C(NCC(c1cccs1)N1CCOCC1)c1ccc(Cl)s1 (stereo not drawn)	0	0	57*	-8
Cc1ccc(-c2cnc3ccc(N[C@H](CO)C(C)C)nn23)cc1	2	0	17	-14
O=[N+]([O-])c1ccccc1CN1CCc2ccccc2C1	2	0	11	21
CCOc1ccc(-c2cc(C(=O)N/N=C/c3ccc(O)c(OCC)c3)[nH]n2)cc1	4	0	43*	10
C[C@@H]1CC[C@H]2[C@@H](C)C(O)O[C@@H]3OC4(C)CC[C@@H]1[C@]32OO4 (stereo partly drawn)	0	0	88*	25
COC(=O)c1ccc(N/C=C/C(=O)c2cccs2)cc1	-5	0	53*	-8
Cc1ccc(C)c(-n2c3nc(=O)[nH]c(=O)c-3cc3cc([N+](=O)[O-])ccc32)c1	-1	0	57*	9
CC(=O)c1ccc(NC(=O)c2cnn3ccccc23)cc1	-5	0	91*	3
CC(=O)C1=NN(c2ccccc2)C(c2ccccc2OCc2ccc(Cl)cc2)N1C(C)(C)C (stereo not drawn)	-1	0	-1	-9
COc1ccc(-c2nc(NC3CC3)c3ncn(-c4ccccc4)c3n2)cn1	-1	0	48*	18
O=C(Nc1ccc(Cl)c(Cl)c1)Nc1nc2ccccc2[nH]1	-1	0	-23	11
O=C1CCCN1CCCNc1ncnc2nc(N3CCN(Cc4ccc5c(c4)OCO5)CC3)[nH]c12	-2	0	8	18
COc1ccc(Nc2ccnc3c(-c4cccc(CO)c4)cnn23)cn1	-3	0	98*	5
Oc1ccc(-c2cnn3c(N4CCC(O)CC4)ccnc23)cc1	-1	0	52*	6
O=C(c1ccccn1)N1CCCN(S(=O)(=O)c2cccc3cnccc23)CC1	0	-1	9	17
CCOc1ccc(C2Nc3ccc(C(=O)c4ccccc4)cc3NC3=C2C(=O)CCC3)cc1 (stereo not drawn)	2	0	47*	17
CC(=O)Nc1ccc(NC(=O)c2ccnc(-c3cccs3)c2)cc1	0	0	0	28
Oc1c(Br)cc(/C=C/c2ccc3cccc(O)c3n2)cc1Br	-1	0	17	7
COc1ccccc1NC(=O)Cn1c(C)cc(=O)c2cccc(C)c21	1	0	3	-1
Cc1cc(N2CCCCC2)nc(NCCNS(=O)(=O)Cc2ccccc2)n1	-1	0	55*	4
CC(C)c1ccc(/C=N/Nc2ncnc3nc[nH]c23)cc1	0	0	52*	7
